Measurements taken from PubChem BioAssay (NCI).
Values joined by “and” are separate entries in the source; they are usually repeats but may differ in a detail not shown here. Equal values may be shown once. The panel holds about 79,000 compounds, 15% with a hit somewhere; the sample as a whole holds those more often. Active and inactive are the calls of the source. Cut-off read from the data, not from the text of the source: active = growth inhibition above about 70%; inactive = the rest.

What was measured:
[1] = NCI Yeast Anticancer Drug Screen. Data for the rad50 strain (AID 155);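 note: 0% = growth of vehicle-only cultures of the same strain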; details: S. cerevisiae rad50 strain growth inhibition, stronger effect = higher value
In short: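 Cells are treated with compound, grown, and their growth is then scored against vehicle-only cultures of the same repair-deficient yeast strain.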

[2] = NCI Yeast Anticancer Drug Screen. Data for the mec2-1 strain (AID 157); details: S. cerevisiae mec2-1 strain, stronger effect = higher value
In short: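 Cells of the genetically defined mec2-1 yeast strain are incubated with test compound. Inhibition of growth is calculated against vehicle-treated controls.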

[3] = NCI Yeast Anticancer Drug Screen. Data for the sgs1 mgt1 strain (AID 161);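 note: 0% = growth of cultures given vehicle only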; details: S. cerevisiae sgs1 mgt1 strain, stronger effect = higher value
In short: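 Test agents were incubated with a DNA-repair-mutant yeast strain. Growth was then read and compared against vehicle-treated controls.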

[4] = NCI Yeast Anticancer Drug Screen. Data for the cln2 rad14 strain (AID 165);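 note: 0% = growth equal to vehicle treated cultures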; details: S. cerevisiae cln2 rad14 strain, stronger effect = higher value
In short: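 The screen exposed genetically defined yeast (cln2 rad14) to test compounds and scored growth inhibition relative to vehicle-treated controls.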

[5] = NCI Yeast Anticancer Drug Screen. Data for the bub3 strain (AID 167); details: S. cerevisiae bub3 mutant strain, stronger effect = higher value
In short: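 Part of a panel of yeast mutants defective in DNA damage repair or cell cycle regulation. Each strain is grown with compound, and inhibition is calculated relative to solvent-treated cultures.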

[6] = NCI Yeast Anticancer Drug Screen. Data for the mlh1 rad18 strain (AID 175); details: S. cerevisiae mlh1 rad18 strain growth inhibition, stronger effect = higher value
In short: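 Compound-treated yeast growth, normalised to vehicle controls. Strain bears defined DNA repair mutations.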

[7] = at 5.0 µM (retest, dose inferred, filed as 0.5)
[8] = at 50.0 µM (retest, dose inferred, filed as 5.0)

Measured: growth inhibition

O=C1/C(=C/c2ccc(Cl)cc2)Sc2scc(-c3cccc([N+](=O)[O-])c3)[n+]21
active: [1]; [8] 99% | [1]; at 50.0 µM 89.5% | [2]; [8] 100% | [2]; at 50.0 µM 90.4% | [3]; [7] 84% | [3]; [8] 99% | [3]; at 50.0 µM 91.9% | [4]; [8] 98% | [4]; at 50.0 µM 90.5% | [5]; [7] 98% | [5]; [8] 99% | [5]; at 50.0 µM 89.8% | [6]; [8] 100% | [6]; at 50.0 µM 91.8%
inactive: [1]; [7] 26% | [2]; [7] 36% | [4]; [7] 44% | [6]; [7] 35%

CCN(CC)c1ccc(/C=C/c2ccnc3ccccc23)cc1
active: [1]; [8] 95% and 98% | [1]; at 50.0 µM 99% and 98.3% | [2]; [8] 98% and 99% | [2]; at 50.0 µM 99% and 97.8% | [3]; [8] 94% and 98% | [3]; at 50.0 µM 99.1% and 98.5% | [4]; [8] 97% and 98% | [4]; at 50.0 µM 98.6% and 97.5% | [5]; [8] 98% and 99% | [5]; at 50.0 µM 98.7% and 98.3% | [6]; [8] 97% and 98% | [6]; at 50.0 µM 98.3% and 97.4%
inactive: [1]; [7] -11% and 0% | [2]; [7] -3% and 1% | [3]; [7] 4% and -3% | [4]; [7] -10% and 7% | [5]; [7] 28% and -4% | [6]; [7] 17% and 16%

O=C(CON1C(=O)c2ccccc2C1=O)c1ccccc1
active: [1]; at 50.0 µM 91.2% | [5]; at 50.0 µM 80.5% | [6]; at 50.0 µM 76.2%
inactive: [1]; [7] -3% | [1]; [8] 19% | [2]; [7] 8% | [2]; [8] 29% | [2]; at 50.0 µM 52% | [3]; [7] 6% | [3]; [8] 21% | [3]; at 50.0 µM 55.1% | [4]; [7] -5% | [4]; [8] -8% | [4]; at 50.0 µM -3.15% | [5]; [7] -7% | [5]; [8] 32% | [6]; [7] -16% | [6]; [8] 18%

C=CC(=O)O
inactive: [1]; [7] -2% | [1]; [8] -1% | [1]; at 50.0 µM 9.85% and 32.4% | [2]; [7] -1% | [2]; [8] 0% | [2]; at 50.0 µM 21.9% and -20.6% | [3]; [7] -1% | [3]; [8] 2% | [3]; at 50.0 µM -3.35% and 18.4% | [4]; [7] 0% | [4]; [8] 1% | [4]; at 50.0 µM 20.8% and 9.55% | [5]; [7] 1% | [5]; [8] 3% | [5]; at 50.0 µM 47% and 30.1% | [6]; [7] 1% | [6]; [8] -1% | [6]; at 50.0 µM 47.5% and 39%

N#CC1(C2SCCS2=O)C2=C(C(=O)c3ccccc3C2=O)N2CCCC21 (centres undefined)
inactive: [1]; [7] 17% | [1]; [8] 56% | [2]; [7] 14% | [2]; [8] 49% | [3]; [7] 23% | [3]; [8] 67% | [4]; [7] 14% | [4]; [8] 40% | [4]; at 50.0 µM 43.2% | [5]; [7] 33% | [6]; [7] 17% | [6]; [8] 67%
active: [1]; at 50.0 µM 76.8% | [2]; at 50.0 µM 77.2% | [3]; at 50.0 µM 83.8% | [5]; [8] 80% | [5]; at 50.0 µM 70.2% | [6]; at 50.0 µM 89.9%

c1ccc(-c2conc2-c2ccccc2)cc1
inactive: [1]; [7] -22% | [1]; at 50.0 µM 60.8% | [2]; [7] -7% | [2]; at 50.0 µM 19.1% | [3]; [7] 9% | [3]; at 50.0 µM 31.4% | [4]; [7] -32% | [4]; [8] 68% | [4]; at 50.0 µM -2.5% | [5]; [7] -20% | [5]; at 50.0 µM 54% | [6]; [7] -10%
active: [1]; [8] 95% | [2]; [8] 91% | [3]; [8] 90% | [5]; [8] 92% | [6]; [8] 95% | [6]; at 50.0 µM 71.3%

CCOC(=O)C(Cc1c[nH]c2cc([N+](=O)[O-])ccc12)NS(=O)(=O)c1ccc2ccccc2c1 (centres undefined)
inactive: [1]; [7] -19% | [2]; [7] 2% | [3]; [7] -4% | [4]; [7] -17% | [5]; [7] 9% | [6]; [7] -19%
active: [1]; [8] 96% | [1]; at 50.0 µM 95.3% | [2]; [8] 98% | [2]; at 50.0 µM 97.3% | [3]; [8] 98% | [3]; at 50.0 µM 97.2% | [4]; [8] 94% | [4]; at 50.0 µM 94.2% | [5]; [8] 98% | [5]; at 50.0 µM 97.8% | [6]; [8] 97% | [6]; at 50.0 µM 95.7%

CN(C)c1ccc(/C=C/c2ccc3ccccc3[n+]2C)cc1
inactive: [1]; [7] 1% | [1]; at 50.0 µM 53.4% | [2]; [7] 3% | [3]; [7] 11% | [3]; at 50.0 µM 46.2% | [4]; [7] 3% | [5]; [7] -9% | [6]; [7] -15%
active: [1]; [8] 98% | [2]; [8] 98% | [2]; at 50.0 µM 99% | [3]; [8] 97% | [4]; [8] 98% | [4]; at 50.0 µM 98% | [5]; [8] 99% | [5]; at 50.0 µM 84.2% | [6]; [8] 98% | [6]; at 50.0 µM 98.3%
